# Source: PubChem BioAssay AID651871 (Sanford-Burnham Center for Chemical Genomics, 2012)
# “And” between values parts separate entries of the source, which are not always exact repeats. Equal entries are not always repeated.
# System: H9c2
# Test: protection of cardiomyocytes from stress damage, SAR follow-up, cell-based, panel, H9c2 and HL-1, ATP luminescence, set 2 (AID 651871);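 further: cells exposed to stressor for 2 h before ATP readout; reference of the scale not given here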
# Settings: H9c2/HL-1 cardiomyocytes, 2-deoxyglucose stress, with 2-deoxyglucose; run 7, at 79 µM (top of the series)
row,SMILES,activity (protection/inhibition)
1,COc1ccc2c(c1OC)C(=O)N1c3ccccc3C(=O)N(Cc3cccc(Cl)c3Cl)C21 (stereo not drawn),73.7% and 71.7% and -5.58%
2,CCOC(=O)c1cccc(NC(=O)CNC(=O)c2cc(-c3cc(OC)c(OC)c(OC)c3)nc3ccccc23)c1,77%
3,COc1ccc2nc(-c3cc(OC)c(OC)c(OC)c3)cc(C(=O)NCC(=O)Nc3ccc(C(C)=O)cc3)c2c1,66.5%
